Screens: PubChem BioAssay, National Center for Advancing Translational Sciences (NCATS)
Sampled rows, rich in hits. Any-hit rate of the full collection: about 3.2%.
Tau fibril ThT = blocks human tau fibril formation measured by thioflavin T; P10636; recombinant tau K18 P301L, heparin-induced fibrillization, ThT fluorescence; Potency, µM (top dose mostly 57.4 µM), for the others: at the highest dose activity, negative = inhibition, hits mostly inhibitors; 2.1% of 270,000 active; also: potency is read from the fitted curve at half-maximal effect; % is scaled to controls: 0 for no effect and ±100 for the full control effect; nearly all actives have a fitted effect of over 55% in size
Target sequence (P10636 561-689 P618L limits assumed): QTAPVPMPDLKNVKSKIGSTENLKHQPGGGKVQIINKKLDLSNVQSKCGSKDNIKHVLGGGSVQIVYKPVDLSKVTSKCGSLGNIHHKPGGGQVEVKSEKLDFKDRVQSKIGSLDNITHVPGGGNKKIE
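Heparin-induced (20 uM) aggregation of recombinant human K18 P301L tau, 15 uM unlabeled with 0.24 uM labeled, pH 7 acetate buffer, 6 hr at 37 C with compound. Fibrils quantified by 30 uM ThT fluorescence after 1 hr ambient incubation.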
CBFb RUNX1 block = CBF-beta/RUNX1 interaction disruption. Q01196+Q13951. Potency, µM (top dose mostly 59.8 µM), inactives show at the top dose activity, negative = inhibition, actives largely listed as inhibitors. 230,000 tested, under 10 active. AlphaScreen CBFb-His/RUNX1-biotin binding, biochemical; also: % of control where 0% means no effect
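CBFb-His/RUNX1-biotin, 30 nM each, preincubated 20 min RT; compound 15 min RT; Ni + streptavidin beads 50 ng each, 90 min RT; AlphaScreen read.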
Lamin A splicing = LMNA splicing modulation. Potency, µM (series often up to 46.1 µM), for the others: top-dose ratio change, negative = inhibition, most hits filed as inhibitors. 0.01% of 200,000 active. AID 1487. HeLa LMNA splicing GFP/RFP minigene ratio, 48 h; active = well fitted inhibition curve with a large enough effect in the signal ratio, with a control signal flat, not every such curve was filed as active; inconclusive = small, poorly fitted or top-dose-only effect, or effect the other way, or a change in a side signal; the % refers to the signal ratio; also: potency is read from the fitted curve at half-maximal effect; % is scaled to controls: 0 for no effect and ±100 for the full control effect
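S3 HeLa stable clones carrying a lamin A-EGFP splicing minigene plus DsRed2 were seeded at 600 cells/well in Opti-MEM with 2% FBS, pin-dosed and incubated 48 h at 37°C. Acumen cytometry (488 nm) gave the GFP/RFP total-intensity ratio.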
Tau fibril FP = blocks human tau fibril formation measured by polarization; K18 P301L tau heparin fibrillization, Alexa594 FP, 6 h; Potency, µM (series often up to 57.7 µM), inactives show at the top dose activity, negative = inhibition, most hits filed as inhibitors; P10636; AID 1468; 0.39% of 280,000 active; also: potency is read from the fitted curve at half-maximal effect; % is scaled to controls: 0 for no effect and ±100 for the full control effect; nearly all actives have a fitted effect of over 55% in size
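Human K18 P301L fragment (15 uM unlabeled plus 0.24 uM Alexa 594-labeled) in 100 mM sodium acetate pH 7 with compound, aggregation induced by 20 uM heparin for 6 hr at 37 C. ThT (30 uM) added for 1 hr, then Alexa 594 FP read.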
Tau fluor cs = counter-screen for tau fibril formation inhibitors; tau K18 P301L Alexa594 fluorescence, heparin fibrillization; Potency, µM (series often up to 57.7 µM), inactives show at the top dose activity change, negative = decrease; 0.93% of 280,000 active; AID 1463; also: potency is read from the fitted curve at half-maximal effect; % is scaled to controls: 0 for no effect and ±100 for the full control effect; nearly all actives have a fitted effect of over 55% in size
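Human tau K18 P301L (15 uM unlabeled, 0.24 uM Alexa 594-labeled) in 100 mM sodium acetate pH 7 with 20 uM heparin, 6 hr at 37 C. ThT 30 uM added, 1 hr ambient; Alexa 594 FP and total fluorescence read at 555/632 nm.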
JMJD2E inh = blocks human JMJD2E demethylase activity; B2RXH2; JMJD2E catalytic domain, FDH-coupled NADH fluorescence (FDH is formaldehyde dehydrogenase); Potency, µM (top dose mostly 57.1 µM), for the others: at the top dose activity change, negative = inhibition, actives largely listed as inhibitors; 1.6% of 230,000 active; AID 2147; active = well fitted inhibition curve with a large enough effect, not every such curve was filed as active; inconclusive = small, poorly fitted or top-dose-only effect, or another doubt; inactive = no such curve, though single readings can be large or run the other way;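 also: potency is read from the fitted curve at half-maximal effect; 0% = wells with enzyme and -100% = buffer wells without enzyme; nearly all actives have a fitted effect of over 50% in size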
Target sequence (B2RXH2 1-337 limits assumed): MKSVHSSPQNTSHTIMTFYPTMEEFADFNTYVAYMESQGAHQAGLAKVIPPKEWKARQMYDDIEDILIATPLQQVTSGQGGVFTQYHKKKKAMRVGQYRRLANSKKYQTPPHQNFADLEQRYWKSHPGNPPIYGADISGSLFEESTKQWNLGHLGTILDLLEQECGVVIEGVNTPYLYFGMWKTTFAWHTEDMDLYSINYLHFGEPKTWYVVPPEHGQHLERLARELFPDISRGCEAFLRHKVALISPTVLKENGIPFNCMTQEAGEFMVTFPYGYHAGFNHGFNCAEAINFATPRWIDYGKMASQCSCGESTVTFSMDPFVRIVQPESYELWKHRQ
The depositor's hits bear a star; [ ] = dose if it differs, or a comment. Unless noted, calls follow the shape of the dose curve; as a rule, active = well fitted curve in the direction sought with a large enough effect; inconclusive = small, poorly fitted or top-dose-only effect, or another doubt; inactive = no such curve, though single readings can be large; an effect the other way counts as inactive or inconclusive.

For CC1=C(C(=O)Nc2ccccc2C)C(c2ccccn2)n2ncnc2N1 (stereo unspecified) the results were Tau fibril ThT 3.3%, Lamin A splicing -8.7%[46 µM], Tau fibril FP 4.1% and Tau fluor cs 7.6%.
CC1(OC(=O)c2cnc3ccccc3n2)C(=O)C=C2C=C3CCCN3C=C2C1=O (stereo unspecified) was read as Tau fibril ThT -3.2%[11.5 µM], CBFb RUNX1 block 3.3%[13.1 µM], Lamin A splicing -24.4%[9.22 µM], Tau fibril FP -9.7%[11.6 µM], Tau fluor cs -7.0%[11.6 µM] and JMJD2E inh 9.9%[11.4 µM].
For CCOC(=O)C(C(C)=O)c1c(Br)c(O)c(O)c2c(C(=O)c3ccc(C)cc3)coc12 (stereo unspecified) the results were Tau fibril ThT inconclusive, CBFb RUNX1 block -27.4%, Lamin A splicing inconclusive, Tau fibril FP 4.9%, Tau fluor cs -12.4% and JMJD2E inh 25.1µM*.
O=[N+]([O-])c1ccc(N/N=C/c2c[nH]c3ccccc23)c(S(=O)(=O)Nc2ccc(Cl)cc2)c1 was read as Tau fibril ThT 3.16µM*, CBFb RUNX1 block 1.9%, Lamin A splicing 1.7%, Tau fibril FP -10.5%, Tau fluor cs 3.16µM*[quencher] and JMJD2E inh 10.8%.
For O=c1cccccc1NN=C1CCCCC1 the results were CBFb RUNX1 block 13.3%, Tau fibril FP -6.6%, Tau fluor cs -14.8% and JMJD2E inh -23.2%.
For Cc1cccc(CNC(=O)C(=O)Nc2ccccc2C)c1 the results were Tau fibril ThT -4.3%, Tau fibril FP -14.1% and Tau fluor cs -14.5%.
`Cc1cccc(NC(=O)c2ccc(-n3cccn3)c([N+](=O)[O-])c2)c1` gave Tau fibril ThT 6.31µM*, CBFb RUNX1 block 1.9%, Lamin A splicing inconclusive, Tau fibril FP -0.2%, Tau fluor cs inconclusive and JMJD2E inh -5.1%.
Cc1cccc(C2=NN(c3ccccc3)[C@@H](C(=O)N3CCOC3=O)[C@@H]2c2ccc(F)cc2)c1 was read as Tau fibril ThT -10.2%, CBFb RUNX1 block inconclusive, Tau fibril FP 4.5% and Tau fluor cs inconclusive.
Screening CCOC(=O)N1CCN(C(=O)c2ccc3c(c2)N(Cc2cc(C)ccc2C)C(=O)c2ccccc2S3=O)CC1 (stereo unspecified) returned Tau fibril ThT -6.2%, Tau fibril FP -1.3% and Tau fluor cs 1.6%.
Screening O=C(O)c1ccccc1C(=O)Nc1n[nH]c(=S)s1 returned Tau fibril ThT inconclusive, CBFb RUNX1 block 6.6%, Lamin A splicing inconclusive, Tau fibril FP inconclusive, Tau fluor cs -13.7% and JMJD2E inh 3.98µM*.
For COc1ccc(NC(=O)c2ccco2)cc1NC(=O)c1cc(Cl)ccc1OC the results were Tau fibril ThT 2.3%, Tau fibril FP inconclusive and Tau fluor cs -24.4%.
For O=c1c(O)c(-c2ccc(O)cc2)oc2cc(O)cc(O)c12 the results were Tau fibril ThT 12.6µM*, CBFb RUNX1 block -10.4%[21.7 µM], Lamin A splicing inconclusive, Tau fibril FP 8.2%, Tau fluor cs inconclusive and JMJD2E inh inconclusive.
Screening O=c1c(O)c(-c2ccc(O)c(O)c2)oc2c(OC[C@@H]3O[C@@H](O)[C@@H](O)[C@H](O)[C@H]3O)c(O)cc(O)c12 returned Tau fibril ThT 10µM*, CBFb RUNX1 block -27.9%[21.7 µM], Tau fibril FP -14.6%, Tau fluor cs -20.8% and JMJD2E inh 5.01µM*.
`O=C(Nc1cccc(S(=O)(=O)N2CCCCC2)c1)c1ccc2ncsc2c1` gave CBFb RUNX1 block 1.5%, Tau fibril FP inconclusive, Tau fluor cs 20µM*[quencher] and JMJD2E inh inconclusive.
O=C(COc1ccccc1[N+](=O)[O-])N1CCC(c2nc3ccccc3o2)CC1 was read as Tau fibril ThT -6.9%, Lamin A splicing inconclusive, Tau fibril FP 0.4% and Tau fluor cs -15.3%.
Screening CCCCOC(=O)C1=C(C)NC2(O)c3ccccc3C(=O)C12O (stereo unspecified) returned Tau fibril ThT 10µM*, CBFb RUNX1 block 8.8%, Lamin A splicing 13.9%, Tau fibril FP inconclusive, Tau fluor cs -11.0% and JMJD2E inh -20.0%.
S=C(Nc1ccc(Cl)c(Cl)c1)NC1CCN(Cc2ccccc2)CC1 was read as Tau fibril ThT 3.9%, CBFb RUNX1 block -6.3%, Lamin A splicing inconclusive, Tau fibril FP 25.1µM*, Tau fluor cs inconclusive and JMJD2E inh -10.0%.
For CCOC(=O)c1cnc2ccc(C(=O)OC)cc2c1Nc1ccc(N2CCOCC2)cc1 the results were Tau fibril ThT 14.1µM*, Tau fibril FP -1.1% and Tau fluor cs inconclusive.
